PubChem BioAssay (NCI)
“And” between values parts separate entries of the source, which are not always exact repeats. Identical values can stand only once. The panel holds about 83,000 compounds, 20% with a hit somewhere; the sample as a whole holds those more often.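 48-hour exposure, single concentration, 96-well plates; percent growth endpoint where 0 means no net growth. Active: below 10.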 The source made the active and inactive calls.

Columns and labels:
Assay in all cases: NCI-60 one-dose screen, 48 h (100 = growth as untreated, 0 = no growth, -100 = all killed)
Details in all cases: 10 µM unless noted
T-47D breast = tested on: T-47D breast
MDA-MB-435 melanoma = tested on: MDA-MB-435 melanoma
SW-620 colon = tested on: SW-620 colon
MCF7 breast = tested on: MCF7 breast
HCT-116 colon = tested on: HCT-116 colon
HCC-2998 colon = tested on: HCC-2998 colon
KM12 colon = tested on: KM12 colon
BT-549 breast = tested on: BT-549 breast

SMILES | growth (T-47D breast) | growth (MDA-MB-435 melanoma) | growth (SW-620 colon) | growth (MCF7 breast) | growth (HCT-116 colon) | growth (HCC-2998 colon) | growth (KM12 colon) | growth (BT-549 breast)
Nc1ccc(N=Nc2ccc(S(=O)(=O)O)cc2)cc1S(=O)(=O)O | 97.9% (inactive) and 98.3% (inactive) | 108% (inactive) and 101% (inactive) | 115% (inactive) and 97.8% (inactive) | 104% (inactive) and 92.8% (inactive) | 90.2% (inactive) and 114% (inactive) | 105% (inactive) and 94.5% (inactive) | 96.1% (inactive) and 105% (inactive) | 
Cc1cc(C)c(N)c(Br)c1 | 98.1% (inactive) and 87.3% (inactive) | 114% (inactive) and 104% (inactive) | 111% (inactive) and 104% (inactive) | 103% (inactive) | 110% (inactive) and 95.8% (inactive) |  | 106% (inactive) and 102% (inactive) | 
CCc1c(CC(=O)O)c2cc(C)ccc2n1Cc1ccc(Cl)cc1 | 86.3% (inactive) and -2.2% (active) | 114% (inactive) and 97.4% (inactive) | 102% (inactive) | 98.1% (inactive) and 95.4% (inactive) | 97.1% (inactive) and 110% (inactive) |  | 96% (inactive) and 95.3% (inactive) | 
CC(C)Oc1ccc2cc(-c3nn(CC4CCNCC4)c4ncnc(N)c34)ccc2c1 | 77.8% (inactive) and -8.43% (active) | 92.1% (inactive) and -86.6% (active) | 91.7% (inactive) and 1.44% (active) | 83.6% (inactive) and 15.2% (inactive) | 50.4% (inactive) and 9.14% (active) | 77.7% (inactive) and -13.5% (active) | 86.4% (inactive) and 22.4% (inactive) | 
O=C(O)C1(C(=O)O)CCC1.[NH2-].[NH2-].[Pt+2] | 96.6% (inactive) and 102% (inactive) | 108% (inactive) and 99.5% (inactive) | 111% (inactive) and 103% (inactive) | 98.5% (inactive) and 90.9% (inactive) | 107% (inactive) and 108% (inactive) | 97.2% (inactive) and 118% (inactive) | 112% (inactive) and 100% (inactive) | 
CC(/C=N/N1C(=O)c2ccccc2C1=O)c1ccccc1 (stereo unspecified) |  | 91.6% (inactive) | 106% (inactive) | 97.5% (inactive) | 108% (inactive) | 106% (inactive) | 113% (inactive) | 
CCCCCCCCCCCCCCCCOc1ccc(C)cc1 |  | 111% (inactive) | 101% (inactive) | 102% (inactive) | 108% (inactive) | 105% (inactive) | 108% (inactive) | 112% (inactive)
C=CCNC1=C2C[C@@H](C)C[C@@H](OC)[C@@H](OC(=O)CCCN)[C@H](C)/C=C(\C)[C@@H](OC(N)=O)[C@H](OC)/C=C\C=C(/C)C(=O)NC(=CC1=O)C2=O |  |  |  | -82% [100 µM] (active) and -94.9% [100 µM] (active) |  |  |  | 
N#C/C(=C/c1c(O)ccc2ccccc12)C(N)=O |  | 104% (inactive) | 94.6% (inactive) | 95.1% (inactive) | 101% (inactive) |  | 93.8% (inactive) | 93.7% (inactive)
Oc1ccc(/C=C/c2ccccc2)cc1 |  | 76% (inactive) and 74.8% (inactive) | 72.1% (inactive) and 62.7% (inactive) | 65% (inactive) and 75% (inactive) | 75.8% (inactive) and 73.8% (inactive) | 86.8% (inactive) and 86.5% (inactive) | 54% (inactive) and 54.6% (inactive) | 62.6% (inactive) and 68.1% (inactive)
CCN(CC)CCC(CNc1ccnc2cc(Cl)ccc12)c1ccc(OC)cc1 (stereo unspecified) |  | 8.96% (active) and -30.1% (active) | 77.2% (inactive) and 61.2% (inactive) | 80.6% (inactive) and 72.3% (inactive) | 46.5% (inactive) and 39.4% (inactive) | 70.9% (inactive) and 52.7% (inactive) | 77.9% (inactive) and 75.8% (inactive) | 72.2% (inactive) and 66.1% (inactive)
Fc1ccccc1Nc1n[nH]c(=S)s1 |  | 117% (inactive) | 105% (inactive) | 105% (inactive) | 98% (inactive) | 110% (inactive) | 104% (inactive) | 112% (inactive)
Cc1ccc(OCC2OC(n3cnc4c(Cl)nc(Cl)nc43)CC2Oc2ccc(C)cc2)cc1 (stereo unspecified) |  |  |  | -91.5% [100 µM] (active) and -93.1% [100 µM] (active) |  |  |  | 
S=C1SCN(Cc2ccccc2)CN1Cc1ccccc1 |  | 85.5% (inactive) | 32.9% (inactive) | 17.8% (inactive) | 7.28% (active) |  | 5.8% (active) | 93.6% (inactive)
O=C(Cc1cccc2ccccc12)N/N=C/c1ccc2c(c1)CCC2 |  | 7.56% (active) | 54.8% (inactive) | 80.5% (inactive) | 66.4% (inactive) | 81.9% (inactive) | 54.3% (inactive) | 92.5% (inactive)
CCOC(=O)c1sc(N)nc1-c1ccccc1 |  | 103% (inactive) | 109% (inactive) |  | 96.7% (inactive) |  | 106% (inactive) | 99.9% (inactive)
c1ccc2c(CC3=NCCN3)cccc2c1 |  | 101% (inactive) and 106% (inactive) | 107% (inactive) and 110% (inactive) | 99.4% (inactive) and 102% (inactive) | 94.7% (inactive) and 104% (inactive) | 97.5% (inactive) and 103% (inactive) | 109% (inactive) and 111% (inactive) | 101% (inactive) and 96.9% (inactive)
CCC(=O)C(CC)c1cccc(OC)c1 (stereo unspecified) |  | 101% (inactive) | 105% (inactive) | 104% (inactive) | 104% (inactive) |  | 111% (inactive) | 105% (inactive)
O[C@H](c1cc(C(F)(F)F)nc2c(C(F)(F)F)cccc12)[C@@H]1CCCCN1 |  | 64.2% (inactive) and 69% (inactive) | 71% (inactive) and 74.1% (inactive) | 21.3% (inactive) and 13.3% (inactive) | 44.1% (inactive) and 45.2% (inactive) | 74.5% (inactive) and 54.9% (inactive) | 50.7% (inactive) and 43.8% (inactive) | 65.1% (inactive) and 74.8% (inactive)
CC(=O)C(/C=N/C(N)=O)=C(/C)O |  | 103% (inactive) | 105% (inactive) | 106% (inactive) | 105% (inactive) | 106% (inactive) | 111% (inactive) | 101% (inactive)
O=C(CCc1ccc(O)cc1)N/N=C/c1cc(Br)ccc1O |  | 55.8% (inactive) | 59.5% (inactive) | 38.9% (inactive) | 46.7% (inactive) | 50.1% (inactive) | 28.1% (inactive) | 52.4% (inactive)
N#CC1(C#N)N[C@@H](c2ccsc2)[C@H]2C(=O)N(c3ccccc3)C(=O)[C@H]21 |  |  |  | 22.5% [100 µM] (inactive) and 12.4% [100 µM] (inactive) |  |  |  | 
O=C(O)CSCc1nc2ccccc2[nH]1 |  | 115% (inactive) | 103% (inactive) | 96.4% (inactive) | 107% (inactive) | 103% (inactive) | 111% (inactive) | 
Cc1ccc(/C=N/Nc2nc3ccccc3s2)s1 |  |  |  | 2.03% [100 µM] (active) and 4.5% [100 µM] (active) |  |  |  | 
N#C/C=C1\C=CC(O)C(O)C1OC1OC(CO)C(O)C(O)C1O (stereo unspecified) |  |  |  | 92.7% [100 µM] (inactive) and 74.4% [100 µM] (inactive) |  |  |  | 
CCN(CC)C(=S)SSC(=S)N(CC)CC |  | 83.3% (inactive) and 106% (inactive) | 77.2% (inactive) and 109% (inactive) | 71.4% (inactive) and 95.9% (inactive) | 58.6% (inactive) and 93.8% (inactive) | 91.9% (inactive) and 102% (inactive) | 88.8% (inactive) and 97.5% (inactive) | 90.6% (inactive) and 90.3% (inactive)
COc1cc2c(Nc3ccc(Cl)c(Cl)c3F)ncnc2cc1OCC1C[C@@H]2CN(C)C[C@@H]2C1 (stereo partly specified) |  | -95.8% (active) and -38% (active) | -76.6% (active) and 6.96% (active) | -71.9% (active) and 13.4% (inactive) | -85.4% (active) and 7.79% (active) | -87.7% (active) and 22.2% (inactive) | -88.5% (active) and 39.9% (inactive) | -87.2% (active) and 36.9% (inactive)
O=C=NC(c1ccccc1)(c1ccccc1)c1ccccc1 |  | 108% (inactive) | 107% (inactive) | 102% (inactive) | 93.5% (inactive) |  | 103% (inactive) | 103% (inactive)
